# Columns and labels:
# Test in all cases: PBM binding z-score (relative to random genomic background probes); higher = stronger binding; sequences stand for … in GC…GCGATTGACAGCGTAGAATGAAGG
# [1] = tested on: RARb homodimer (NR concentration 270 nM)
# Procedure, shortened: (§1)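 Probes were double-stranded and carried 34-nt variable regions with direct-repeat seeds, single-nucleotide variants, half-site ablations and random human genomic background sequences, printed on custom Agilent 4×180K protein-binding microarrays. Arrays were incubated 1 h with ligand-free nuclear receptor dimers in PBS pH 7.4, 2% milk, 0.02% Triton X-100, 1 mM DTT, 0.2 mg/mL BSA and 0.4 mg/ml salmon testes DNA. Antibodies against each partner (one per run) detected binding, and scanned fluorescence was regression-normalized. Binding z-scores use the random background probes as reference.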
# [2] = tested on: RARg:RXRa (NR concentration 270 nM, RXRa partner concentration 90 nM)
# Procedure, shortened: as §1
# [3] = tested on: RARg homodimer (NR concentration 270 nM)
# Procedure, shortened: as §1
# [4] = tested on: RXRa DBDmut IVT, anti-RXR (DBD mutation: RXRa K156A/R161A, NR concentration 90 nM)
# Procedure, shortened: as §1
# [5] = tested on: RXRa homodimer (NR concentration 180 nM)
# Procedure, shortened: as §1
# [6] = tested on: THRa:RXRa (NR concentration 90 nM, RXRa partner concentration 90 nM)
# Procedure, shortened: as §1
# [7] = tested on: THRa homodimer (NR concentration 90 nM)
# Procedure, shortened: as §1
# [8] = tested on: VDR homodimer (NR concentration 270 nM)
# Procedure, shortened: as §1
Sequence,PBM binding z-score [1],PBM binding z-score [2],PBM binding z-score [3],PBM binding z-score [4],PBM binding z-score [5],PBM binding z-score [6],PBM binding z-score [7],PBM binding z-score [8]
CCTACTGCGCCAAAGGTCATTGATTCCAATGCTC,4.88,5.4,4.69,2.16,6.21,3.46,1.9,3.56
ATCTTTAGGTAACCAAGTTCAGTGAATGCCGAAC,1.55,0.783,1.04,1.36,0.709,2.07,1.25,2.66
CGTCGAAGGTCAGCAGGTCAGTGAAAGCGACGTG,4.94,6.48,6.93,1.34,5.06,2.88,0.495,1
TCTGCTAGGTCAACGATGGTCATCTAATCTGCTA,3.5,4.05,4.69,1.07,2.9,3.45,0.805,-0.118
TCTAGCAGGCCAGAGGGTCACTGAAGAGGTACGG,2.72,2.74,1.97,-0.0936,2.63,1.7,-0.233,0.299
TTACCAAGGTTAAGGTCGTTGATCCCTCTGTAGA,2.57,2.63,2.31,1.41,3.4,3.73,3.45,2.83
ATACGTAGGTTAAGGGTCATTCAGGTTGGTTCGC,4.06,5.01,3.58,2.11,6.29,3.72,1.6,4.36
GCTGCTAGGTCAGGTTGGTCAGCTACCGGGTACG,2.79,2.17,3.73,0.371,0.808,1.76,0.717,0.476
CCTAGTTGGTCAAGGTCAGACACGCTATAGGTAC,3.62,3.19,3.82,1.56,2.73,3.34,2.57,2.29
AGAACGCGGGCAATGAGTTGATAGCACGGGTGGC,-0.332,0.0304,0.194,-0.0914,0.299,-0.395,-1.04,0.678

# Reference: the supplement of paper PMC6555819
